Measured values as given in the antibiotic and cytotoxicity screens of Wong et al. (2023).
Among all 39,000 compounds or so, about 500 (1.3%) were called active. The full list was thinned out, with actives kept by preference.

Test system: S. aureus RN4220
Assay: growth inhibition call (relative growth <= 0.2)
Settings: 50 µM

SMILES | growth inhibition call
CC(C)NC(=O)N(C)C[C@H]1Oc2ccc(NS(=O)(=O)c3cn(C)cn3)cc2C(=O)N([C@@H](C)CO)C[C@H]1C | inactive
CS(=O)(=O)CCOC(=O)C1=CC(CCCO)=C[C@@H](c2ccc(CN3CCCC3)cc2)N(Cc2sc3ccccc3c2Cl)C=C1C(=O)OCCS(C)(=O)=O | active
C[C@H](CO)N1C[C@H](C)[C@@H](CN(C)C(=O)Nc2ccc(C(F)(F)F)cc2)Oc2c(NC(=O)Nc3ccccc3)cccc2C1=O | inactive
Cc1ccc(S(=O)(=O)N(C)C[C@@H]2Oc3ccc(NC(=O)Nc4cccc5ccccc45)cc3C(=O)N([C@@H](C)CO)C[C@H]2C)cc1 | inactive
O=C(C[C@H]1CC[C@@H]2[C@H](COC[C@@H](O)CN2C(=O)Nc2cccc(Cl)c2)O1)NCc1ccccc1F | active
O=C(C[C@@H]1C[C@@H]2c3cc(NC(=O)c4ccc5c(c4)OCO5)ccc3O[C@@H]2[C@H](CO)O1)NCc1ccc(Oc2ccccc2)cc1 | inactive
C[C@@H]1CN([C@@H](C)CO)C(=O)c2cc(NS(=O)(=O)c3ccccc3)ccc2O[C@@H](C)CCCCO[C@@H]1CN(C)Cc1ccc2c(c1)OCO2 | inactive
CO[C@@H]1CN(C)C(=O)c2cc(NC(=O)C3CCCC3)ccc2OC[C@@H](C)N(C(=O)Nc2ccc(C(F)(F)F)cc2)C[C@H]1C | inactive
C[C@@H]1CCCCO[C@@H](CN(C)Cc2ccc(C(=O)Nc3ccccc3N)cc2)[C@@H](C)CN([C@H](C)CO)C(=O)c2cc(NC(=O)C3CCCCC3)ccc2O1 | inactive
C[C@H](CO)N1C[C@H](C)[C@H](CN(C)C(=O)CN(C)C)Oc2cc(C#Cc3ccc(F)cc3)ccc2S1(=O)=O | inactive
C[C@@H]1CN([C@H](C)CO)C(=O)Cc2cc(NC(=O)Nc3ccc4c(c3)OCO4)ccc2O[C@H]1CN(C)C(=O)Nc1ccc(C(F)(F)F)cc1 | inactive
C[C@@H]1CN([C@H](C)CN(C)C)C(=O)c2cc(NC(=O)Cc3cn(C)c4ccccc34)ccc2O[C@H]1CN(C)S(=O)(=O)c1ccc(Cl)cc1 | inactive
Cc1noc(C)c1NC(=O)Nc1ccc2c(c1)C(=O)N([C@H](C)CO)C[C@H](C)[C@@H](CN(C)C(=O)Nc1ccc(C(F)(F)F)cc1)O2 | inactive
CC(C)NC(=O)N(C)C[C@H]1Oc2ccc(NS(=O)(=O)c3ccc(F)cc3)cc2CC(=O)N([C@H](C)CO)C[C@H]1C | inactive
CN1C(=O)[C@H]2[C@H](C1=O)[C@H]1C=C(c3ccc(CO)cc3)[C@@H]2[C@H](c2cccs2)N1Cc1cccc(OC(F)(F)F)c1 | active
C[C@H](CO)N1C[C@H](C)[C@@H](CN(C)Cc2ccc(C(F)(F)F)cc2)OCCCC[C@H](C)Oc2ccc(NC(=O)c3ccccc3)cc2C1=O | inactive
